From PubChem BioAssay AID1159580 (chemical genetic matrix, 2015)
Several values for one entry are separate records, joined by “and”; a condition that tells them apart may be missing. Identical values can stand only once. Out of some 5,500 compounds screened, about 2,000 (36%) were called active. About 18% were inconclusive and are not listed. Cut-off read from the data, not from the text of the source: active = normalized growth mostly below about 0.91 (no sharp cut-off); inconclusive = no clear call, values can overlap the other calls; inactive = mostly above about 0.92. This is one part of the list.

Assay: chemical genetic growth profiling, strain panel (AID 1159580);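 note: tested at 20 µM; growth read once vehicle control cultures reached saturation at 30 °C; 1 = growth at the plate median or of vehicle wells; lower values mean less growth of the strain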
Conditions: S. cerevisiae deletion strains, growth OD

Measured: normalized growth

CCCCOC(=O)c1ccc(N)cc1
0.511 (active) and 0.971 (inactive): locus YJL095W, strain BCK1, stronger effect = lower value
active: locus YAL026C, strain drs2, stronger effect = lower value 0.603 | locus YAL030W, strain snc1, stronger effect = lower value 0.908 | locus YBL061C, strain skt5, stronger effect = lower value 0.71 | locus YBR009C, strain hhf1, stronger effect = lower value 0.849 | locus YBR023C, strain chs3, stronger effect = lower value 0.729 | locus YBR171W, strain sec66, stronger effect = lower value 0.884 | locus YBR231C, strain swc5, stronger effect = lower value 0.821 | locus YBR279W, strain paf1, stronger effect = lower value 0.897 | locus YCL011C, strain gbp2, stronger effect = lower value 0.891 | locus YCL016C, strain dcc1, stronger effect = lower value 0.86 | locus YCL069W, strain vba3, stronger effect = lower value 0.886 | locus YCR088W, strain abp1, stronger effect = lower value 0.862 | locus YDL040C, strain nat1, stronger effect = lower value 0.932 | locus YDL192W, strain arf1, stronger effect = lower value 0.886 | locus YDR001C, strain nth1, stronger effect = lower value 0.904 | locus YDR101C, strain arx1, stronger effect = lower value 0.898 | locus YDR137W, strain rgp1, stronger effect = lower value 0.453 | locus YDR159W, strain sac3, stronger effect = lower value 0.751 | locus YDR162C, strain NBP2, stronger effect = lower value 0.801 | locus YDR297W, strain sur2, stronger effect = lower value 0.92 | locus YDR318W, strain mcm21, stronger effect = lower value 0.897 | locus YDR335W, strain msn5, stronger effect = lower value 0.858 | locus YDR388W, stronger effect = lower value 0.911 | locus YDR392W, strain spt3, stronger effect = lower value 0.484 | locus YDR502C, strain sam2, stronger effect = lower value 0.911 | locus YEL003W, strain gim4, stronger effect = lower value 0.888 | locus YEL061C, strain CIN8 (second series), stronger effect = lower value 0.895 | locus YER015W, strain faa2, stronger effect = lower value 0.864 | locus YER016W, strain bim1, stronger effect = lower value 0.877 | locus YER111C, strain swi4, stronger effect = lower value 0.896 | locus YER155C, strain BEM2 (second series), stronger effect = lower value 0.203 | locus YGL086W, strain mad1, stronger effect = lower value 0.927 | locus YGL173C, strain kem1, stronger effect = lower value 0.876 | locus YGL227W, strain vid30, stronger effect = lower value 0.893 | locus YGL240W, strain doc1, stronger effect = lower value 0.666 | locus YGL253W, strain hxk2, stronger effect = lower value 0.869 | locus YGR135W, strain pre9, stronger effect = lower value 0.865 | locus YGR229C, strain SMI1, stronger effect = lower value 0.608 | locus YGR252W, strain gcn5, stronger effect = lower value 0.743 | locus YHR027C, strain rpn1, stronger effect = lower value 0.908 | locus YHR142W, strain chs7, stronger effect = lower value 0.495 | locus YJL092W, strain hpr5, stronger effect = lower value 0.872 | locus YJL095W, strain BCK1 (second series), stronger effect = lower value 0.278 | locus YJL129C, strain trk1, stronger effect = lower value 0.769 | locus YJL154C, strain vps35, stronger effect = lower value 0.906 | locus YJL164C, strain tpk1, stronger effect = lower value 0.871 | locus YJL166W, strain qcr8, stronger effect = lower value 0.825 | locus YJL187C, strain SWE1, stronger effect = lower value 0.919
0.637 (active) and 0.942 (inactive): locus YHR030C, strain SLT2, stronger effect = lower value
inactive: locus YAL013W, strain DEP1, stronger effect = lower value 0.974 | locus YAL021C, strain ccr4, stronger effect = lower value 0.909 | locus YBR021W, strain FUR4, stronger effect = lower value 0.948 | locus YBR229C, strain ROT2, stronger effect = lower value 0.993 | locus YCL029C, strain bik1, stronger effect = lower value 0.948 | locus YDL005C, strain med2, stronger effect = lower value 0.949 | locus YDL035C, strain GPR1, stronger effect = lower value 0.951 | locus YDL074C, strain BRE1, stronger effect = lower value 0.869 | locus YDL101C, strain DUN1, stronger effect = lower value 0.975 | locus YDL134C, strain PPH21, stronger effect = lower value 0.969 | locus YDL185W, strain tfp1, stronger effect = lower value 0.959 | locus YDR069C, strain doa4, stronger effect = lower value 0.916 | locus YDR150W, strain NUM1, stronger effect = lower value 0.988 | locus YDR195W, strain ref2 1.14 | locus YDR334W, strain swr1, stronger effect = lower value 0.914 | locus YEL037C, strain rad23, stronger effect = lower value 0.928 | locus YEL061C, strain CIN8, stronger effect = lower value 0.974 | locus YER110C, stronger effect = lower value 0.922 | locus YER155C, strain BEM2, stronger effect = lower value 0.969 | locus YER167W, strain BCK2, stronger effect = lower value 0.906 | locus YFR010W, strain ubp6, stronger effect = lower value 0.924 | locus YGL078C, strain dbp3, stronger effect = lower value 0.96 | locus YGL167C, strain pmr1, stronger effect = lower value 0.927 | locus YGL248W, strain PDE1, stronger effect = lower value 0.996 | locus YGR078C, strain PAC10, stronger effect = lower value 0.89 | locus YHR013C, strain ard1, stronger effect = lower value 0.856 | locus YHR079C, strain IRE1 (second series), stronger effect = lower value 0.935 | locus YHR079C, strain IRE1, stronger effect = lower value 0.993 | locus YHR094C, strain hxt1, stronger effect = lower value 0.961 | locus YHR129C, strain ARP1, stronger effect = lower value 0.984 | locus YHR200W, strain rpn10, stronger effect = lower value 0.933 | locus YIL066C, strain RNR3, stronger effect = lower value 0.925 | locus YIL073C, strain SPO22, stronger effect = lower value 0.85 | locus YIL125W, strain kgd1, stronger effect = lower value 0.967 | locus YIR030C, strain dcg1, stronger effect = lower value 0.946 | locus YJL115W, strain asf1, stronger effect = lower value 0.907 | locus YJL134W, strain LCB3, stronger effect = lower value 0.985 | locus YJL168C, strain set2, stronger effect = lower value 0.953 | locus YJL187C, strain SWE1 (second series), stronger effect = lower value 0.93 | locus YJR043C, strain POL32, stronger effect = lower value 0.871 | locus YJR066W, strain TOR1, stronger effect = lower value 0.949
